Screening data (PubChem)
Most compounds without a hit are left out; they make up all but 19% or so of the library.
HT1080 IDH1KD tx: HT-1080 IDH1 knockdown cell toxicity (counter line); HT-1080 IDH1 knockdown viability, ATP luminescence, 48 h; Potency, µM (series often up to 46.1 µM), inactives show top-dose activity, negative = toxicity, most hits filed as cytotoxic; 360,000 compounds, 2% hits;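 further: 0% = DMSO wells and -100% = cell-free medium wells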
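In this qHTS, HT-1080 cells depleted of IDH1 are exposed for 48 h at 37 °C to compound titrations. Toxicity is scored from CellTiter-Glo luminescence, with DMSO as full viability and medium alone as none.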
DT40 TDP1 no CPT: qHTS for Inhibitors of human tyrosyl-DNA phosphodiesterase 1 (TDP1): qHTS in cells in absence of CPT; DT40 Tdp1-/- hTDP1 cells, no CPT, ATP luminescence, 48 h; Potency, µM (doses to about 46.2 µM), inactives show top-dose activity change, negative = growth inhibition, actives largely listed as inhibitors; 420,000 compounds, 15% hits; AID 686978, 2013; further: nearly all actives have a fitted effect of over 55% in size
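Stably hTDP1-transfected Tdp1-null chicken DT40 cells were treated with library compounds minus camptothecin and grown for at least 48 hr at 37 °C, after which cellular ATP was quantified by luminescence.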
DT40 TDP1 CPT: growth inhibition of DT40 Tdp1-/-;hTDP1 cells with camptothecin (screen for TDP1 inhibitors); chicken DT40 Tdp1-/-;hTDP1 cells + 20 nM CPT, ATP luminescence, 48 h; Potency, µM (series often up to 46.2 µM), inactives show at the top dose activity change, negative = growth inhibition, actives largely listed as inhibitors; 420,000 compounds, 12% hits; AID 686979; further: nearly all actives have a fitted effect of over 55% in size
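Cell growth measured by CellTiter-Glo luminescence after a minimum 48 h, 37 C compound exposure with 20 nM CPT in Tdp1-knockout DT40 cells stably expressing hTDP1, seeded 400/well; qHTS titration format.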
KB-3-1 tox: KB-3-1 parental cell cytotoxicity; 400,000 compounds, 1.4% hits; KB-3-1 viability, CellTiter-Glo ATP luminescence, 72 h; Potency, µM (doses to about 46.1 µM), most hits filed as cytotoxic; AID 1347075; further: nearly all actives have a fitted effect of over 60% in size
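KB-3-1 parental drug-naive adenocarcinoma cells in DMEM/10% FBS, incubated 72 h at 37 C with pin-transferred compounds across a concentration series. Viability by CellTiter-Glo luminescence; concentration-response curves fitted after normalization.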
KB-V1 cytotox: kills drug-selected multidrug resistant KB-V1 cells; Potency, µM (top dose mostly 46.1 µM), hits mostly cytotoxic; KB-V1 MDR cells viability, CellTiter-Glo, 72 h; 400,000 compounds, 3.4% hits; AID 1347076; further: nearly all actives have a fitted effect of over 60% in size
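Cells of the MDR subline KB-V1 are plated, dosed with compound at multiple concentrations, and incubated 72 h at 37 degrees C; CellTiter-Glo is then added and luminescence read after 10 min.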
HT1080NT lethal: kills 2HG-producing HT-1080-NT fibrosarcoma cells | HT-1080-NT fibrosarcoma viability, CellTiter-Glo ATP luminescence, 48 h | Potency, µM (titrated, usually from 46.1 µM), for the others: at the top dose activity, negative = less viability, hits mostly cytotoxic | 360,000 compounds, 1.6% hits | AID 686970;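 further: NT is the 2HG producing partner of a matched IDH1 knockdown line; 0% = DMSO-treated cells and -100% = media-only wells without cells; nearly all actives have a fitted effect of over 55% in size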
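Compounds were tested in concentration-response format on HT-1080-NT cells for 48 hours at 37 degrees C. Cell viability came from CellTiter-Glo luminescence; curves were classified by r2, response magnitude and activity.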
* hit, by the source's call; i = inactive; u = inconclusive; x = no result given; [ ] = remark or other dose. The call rests on the fitted dose curve; in most records, active means well fitted curve in the direction sought with a large enough effect; inconclusive means small, poorly fitted or top-dose-only effect, or another doubt; inactive means no such curve, though single readings can be large; an effect the other way counts as inactive or inconclusive. Unless noted, on the % scale 0 is the no-effect control and ±100 the full control effect; potency means the concentration at half of the fitted maximal effect.

SMILES	HT1080 IDH1KD tx	DT40 TDP1 no CPT	DT40 TDP1 CPT	KB-3-1 tox	KB-V1 cytotox	HT1080NT lethal
COc1ccc(/C=N/Nc2nc(Nc3ccccc3)nc(N3CCCC3)n2)cc1[N+](=O)[O-]	u	16.4µM*	u	i	u	14.6µM*
COc1ccc(CCNc2oc(COc3ccc(Cl)cc3)nc2C#N)cc1OC	x	11.6µM*	13µM*	i	u	x
C/C(CC(=O)Nc1ccccn1)=N\NC(=O)c1ccc([N+](=O)[O-])cc1Cl	16.4%	3.9%	1.2%	i	i	-2.6%
COc1cc(F)ccc1-c1cc(C(=O)Nc2ccc(C)c(NS(C)(=O)=O)c2)[nH]n1	5.3%	-22.4%	u	i	i	-18.3%
COc1ccc(S(=O)(=O)N(C(C)=O)c2ccc(OC(C)=O)c3ccccc23)cc1[N+](=O)[O-]	u	3.66µM*	3.26µM*	u	u	20.6µM*
COc1ccc(Nc2nc3c(S(=O)(=O)c4ccc(Br)cc4)nnn3c3ccsc23)c(OC)c1	x	20.6µM*	16.4µM*	i	i	x
COc1ccc(C(=O)NCCNC(=O)c2ccc(OC)cc2)cc1	0.2%	-19.3%	-15.6%	u	i	0.9%
Cc1cc(-c2nc3ncccc3o2)ccc1NC(=O)COc1ccc(C(C)(C)C)cc1	x	16.4µM*	18.4µM*	i	i	x
Cc1ccc(-c2noc(-c3ccccc3C(=O)NCc3ccco3)n2)cc1	-5.7%	u	u	i	i	1.4%
CC1=C(C(=O)N(C(C)C)C(C)C)CC(CC(=O)NCCN2CCOCC2)C(=O)N1Cc1ccc(C(C)(C)C)cc1 (stereo unspecified)	0.7%	18.4µM*	u	i	i	-2.8%
CCOc1ccc(C2C(C(N)=O)=C(C)Nc3nc(SCc4ccccc4F)nn32)cc1 (stereo unspecified)	x	-16.2%	0.3%	i	u	x
O=C(CCC1CCCCC1)Nc1cccc(C(=O)Nc2ccc(C(=O)O)cc2)c1	14.7%	-24.9%	-2.5%	i	i	16.4%
Cc1c(C2(c3cc(C(C)C)c(O)c(Br)c3C)OS(=O)(=O)c3ccccc32)cc(C(C)C)c(O)c1Br	x	-7.0%	-1.0%	i	i	x
O=C(COc1ccccc1)Nc1nc2c(s1)CCCC2	-16.0%	u	u	u	i	-9.2%
CCOc1ccc(NC(=O)Cn2nc(CC)n3c(cc4sccc43)c2=O)cc1	x	-19.5%	1.5%	i	i	x
COc1ccc(-c2nc3ccccc3s2)cc1	-8.9%	-25.7%	-17.1%	i	i	-4.0%
Cn1c(SCC(=O)N2CCN(c3ccccc3)CC2)nnc1-c1ccco1	-0.5%	-2.2%	-19.7%	i	i	6.3%
CC(C)(C)OC(=O)N(Cc1ccccc1)Cc1cccc(OCc2cccc(NC(=O)c3ccccc3)c2)c1	-1.6%	23.1µM*	23.1µM*	i	i	2.0%
COc1ccc(N/N=C(/C(N)=O)C2=NC(C)(C)Cc3ccccc32)cc1	u	16.4µM*	16.4µM*	u	u	u
COc1cccc2c1C(=O)/C(=C/c1ccc(N(C)C)cc1)C2	x	u	u	i	i	x
CCOC(=O)c1ccc(NC(=O)c2c(NCc3cc(OC)c(OC)cc3OC)sc3c2CCCC3)cc1	x	u	23.1µM*	i	i	x
COc1cccc(C2C(C(=O)OC(C)C)=C(C)N=c3s/c(=C\c4ccc(C(=O)O)cc4)c(=O)n32)c1 (stereo unspecified)	-17.8%	18.4µM*	-20.5%	i	i	-13.1%
COc1cccc(-c2nc(S(=O)(=O)c3ccc(C)cc3)c(N3CCCCC3)o2)c1	x	18.4µM*	20.6µM*	i	i	x
COc1ccccc1CNC(=O)C(=O)NCC(c1ccc2c(c1)OCO2)N1CCOCC1 (stereo unspecified)	x	u	u	i	i	x
O=[N+]([O-])c1cccc(-c2nnc3ccc4ccccc4n23)c1	0.4%	13µM*	16.4µM*	i	i	1.2%
SMILES	HT1080 IDH1KD tx	DT40 TDP1 no CPT	DT40 TDP1 CPT	KB-3-1 tox	KB-V1 cytotox	HT1080NT lethal
Cn1cc(-c2cc3n(n2)CCC(=O)N3CC(=O)NCc2ccc(Cl)cc2)c2ccccc21	x	-28.6%	-28.3%	i	i	x
Cc1ccc2c(c1)c1c3n2CCCN(Cc2ccccc2)C3CCC1 (stereo unspecified)	-0.6%	u	u	u	i	-13.8%
CCN(CC)CCNCc1cc(Cl)c(OCC(=O)Nc2ccccc2)c(OC)c1	-26.9%	23.1µM*	u	i	i	u
Cc1ccc(C(=O)CCC(=O)N2CCN(C/C=C/c3ccccc3)CC2)cc1	4.6%	20.6µM*	u	i	u	6.2%
CC(N=C1NS(=O)(=O)c2ccccc21)C(=O)NCc1ccc(F)cc1 (stereo unspecified)	7.6%	-17.5%	8.2%	i	i	0.1%
N#Cc1cnc(=S)n(-c2cc(C(F)(F)F)cc(C(F)(F)F)c2)c1N	0.5%	u	u	i	u	4.1%
Cc1ccc(SCc2ccc(C(=O)NCc3ccncc3)cc2)cc1	-15.1%	u	u	i	18.4µM*	-13.6%
Cc1ccc(-c2nn(-c3ccccc3)cc2C=C2C(=O)CC(C)(C)CC2=O)cc1	u	u	14.6µM*	u	18.4µM*	-28.5%
Cc1ccc2ccccc2c1C(O)c1ncc(-c2cccc(F)c2)[nH]1 (stereo unspecified)	-23.3%	u	u	i	i	-19.5%
Cc1ccccc1NC(=S)NCCc1c[nH]c2ccccc12	-0.5%	u	-12.5%	i	i	-1.9%
Cc1ccc2nc(NC(=O)CCNS(=O)(=O)c3ccc(Br)s3)sc2c1	u	-13.6%	-13.2%	i	18.4µM*	u
CCCNC(=O)C(Cc1cccc(Cl)c1)NC(=O)c1ccccc1 (stereo unspecified)	-3.1%	-28.3%	u	i	i	-8.1%
Cc1noc(C)c1C(=O)N1CCC2(CCN(Cc3ccncc3)CC2)CC1	x	-14.5%	-12.2%	x	x	x
